Measurements reported in PubChem BioAssay (NCATS).
Inconclusive results are not listed. Calls of active or inactive are those of the source. Calls come from the whole dose curve; as a rule, active = well fitted curve in the direction sought with a large enough effect; inconclusive = small, poorly fitted or top-dose-only effect, or another doubt; inactive = no such curve, though single readings can be large; an effect the other way counts as inactive or inconclusive.

Legend:
HEK293T [1] = test: qHTS assay to identify novel small-molecules to repurpose for Merkel cell carcinoma treatment (AID 1296009); conditions: MCC and control cell lines, CellTiter-Glo viability, 72 h; at 44.8 µM (top of the series) unless noted; note: nearly all actives have a fitted effect of over 60% in size
Summary of the method: (§1)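 Dose-response viability screen; 72 hr exposure at 37 degree celsius; CellTiter-Glo added, 10 min room temperature, luminescence read; RLUs scaled between no-cell and DMSO wells.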

MCC-13 = test: as above; conditions: MCC and control cell lines, CellTiter-Glo viability, 72 h; series mostly up to 46 µM
Summary of the method: as §1

MKL-1 = test: as above; conditions: MCC and control cell lines, CellTiter-Glo viability, 72 h; series mostly up to 46 µM
Summary of the method: as §1

MKL-2 = test: as above; conditions: MCC and control cell lines, CellTiter-Glo viability, 72 h; series mostly up to 46 µM
Summary of the method: as §1

UISO = test: as above; conditions: MCC and control cell lines, CellTiter-Glo viability, 72 h; series mostly up to 46 µM
Summary of the method: as §1

WaGa = test: as above; conditions: MCC and control cell lines, CellTiter-Glo viability, 72 h; series mostly up to 46 µM
Summary of the method: as §1

C33A = test: Primary qHTS to identify gynecologic anti-cancer compounds using libraries of approved drugs and bioactive compounds (AID 1345084); conditions: Gynecologic cancer cell panel viability, ATPlite luminescence, 48 h; series mostly up to 57.5 µM; note: nearly all actives have a fitted effect of over 55% in size
Summary of the method: (§2)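 Cell viability after 48 h drug treatment, ATPlite luminescence readout; five doses.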

CASKI = test: as above; conditions: Gynecologic cancer cell panel viability, ATPlite luminescence, 48 h; series mostly up to 57.5 µM
Summary of the method: as §2

Es-2 = test: as above; conditions: Gynecologic cancer cell panel viability, ATPlite luminescence, 48 h; series mostly up to 57.5 µM
Summary of the method: as §2

HeLa = test: as above; conditions: Gynecologic cancer cell panel viability, ATPlite luminescence, 48 h; series mostly up to 57.5 µM
Summary of the method: as §2

Hek293T [2] = test: as above; conditions: Gynecologic cancer cell panel viability, ATPlite luminescence, 48 h, control line for the selectivity index; series mostly up to 57.5 µM
Summary of the method: as §2

JEG-3 = test: as above; conditions: Gynecologic cancer cell panel viability, ATPlite luminescence, 48 h; series mostly up to 57.5 µM
Summary of the method: as §2

OV90 = test: as above; conditions: Gynecologic cancer cell panel viability, ATPlite luminescence, 48 h; series mostly up to 57.5 µM
Summary of the method: as §2

PA-1 = test: as above; conditions: Gynecologic cancer cell panel viability, ATPlite luminescence, 48 h; series mostly up to 57.5 µM
Summary of the method: as §2

SKOV3 = test: as above; conditions: Gynecologic cancer cell panel viability, ATPlite luminescence, 48 h; series mostly up to 57.5 µM
Summary of the method: as §2

Tov-21-G = test: as above; conditions: Gynecologic cancer cell panel viability, ATPlite luminescence, 48 h; series mostly up to 57.5 µM
Summary of the method: as §2

Tov112D = test: as above; conditions: Gynecologic cancer cell panel viability, ATPlite luminescence, 48 h; series mostly up to 57.5 µM
Summary of the method: as §2

CAOV3 = test: as above; conditions: Gynecologic cancer cell panel viability, ATPlite luminescence, 48 h; series mostly up to 57.5 µM
Summary of the method: as §2

MCC-26 = test: qHTS assay to identify novel small-molecules to repurpose for Merkel cell carcinoma treatment (AID 1296009); conditions: MCC and control cell lines, CellTiter-Glo viability, 72 h; series mostly up to 46 µM; note: nearly all actives have a fitted effect of over 60% in size
Summary of the method: as §1

NIH3T3 = test: as above; conditions: MCC and control cell lines, CellTiter-Glo viability, 72 h; at 44.8 µM (top of the series) unless noted
Summary of the method: as §1

Measured: Potency

NCc1ccc(S(N)(=O)=O)cc1
inactive: HEK293T [1] | MCC-13 | MKL-1 | MKL-2 | UISO | WaGa | C33A | CASKI | Es-2 | HeLa | Hek293T [2] | JEG-3 | OV90 | PA-1 | SKOV3 | Tov-21-G | Tov112D

CCN(CC)S(=O)(=O)c1ccc(C(=O)O)cc1
inactive: HEK293T [1] | MCC-13 | MKL-1 | MKL-2 | UISO | WaGa | C33A | CAOV3 | CASKI | Es-2 | HeLa | Hek293T [2] | JEG-3 | OV90 | PA-1 | SKOV3 | Tov-21-G | Tov112D

CC(=O)OCC(COC(C)=O)OC(C)=O
inactive: MCC-13 | MCC-26 | MKL-1 | MKL-2 | NIH3T3 | UISO | WaGa | C33A | CAOV3 | CASKI | Es-2 | HeLa | Hek293T [2] | JEG-3 | OV90 | PA-1 | SKOV3 | Tov-21-G | Tov112D

O=C(CN1CCNCC1)NC1CCCCC1
inactive: MCC-13 | MCC-26 | MKL-1 | MKL-2 | NIH3T3 inactive; activator | UISO | WaGa | C33A | CAOV3 | CASKI | Es-2 | HeLa | Hek293T [2] | JEG-3 | OV90 | PA-1 | SKOV3 | Tov-21-G | Tov112D

COc1ccc(-c2cc(=O)c3c(O)cc(O[C@@H]4O[C@H](CO[C@@H]5O[C@@H](C)[C@H](O)[C@@H](O)[C@H]5O)[C@@H](O)[C@H](O)[C@H]4O)cc3o2)cc1O
inactive: HEK293T [1] | MCC-13 | MKL-1 | MKL-2 | UISO | WaGa | C33A | CAOV3 | CASKI | Es-2 | HeLa | Hek293T [2] | JEG-3 | OV90 | PA-1 | SKOV3 | Tov-21-G | Tov112D

CC(=O)Nc1ccc(C(=O)O)cc1
inactive: HEK293T [1] | MCC-13 | MKL-1 | MKL-2 | UISO | WaGa | C33A | CASKI | Es-2 | HeLa | Hek293T [2] | JEG-3 | OV90 | PA-1 | SKOV3 | Tov-21-G | Tov112D

Cc1c(I)c(=O)n(-c2ccccc2)n1C
inactive: MCC-13 | MCC-26 | MKL-1 | MKL-2 | NIH3T3 | UISO | WaGa | C33A | CAOV3 | CASKI | Es-2 | HeLa | Hek293T [2] | JEG-3 | OV90 | PA-1 | SKOV3 | Tov-21-G | Tov112D

O=C(O)c1ccc[n+]([O-])c1
inactive: MCC-13 | MCC-26 | MKL-1 | MKL-2 | NIH3T3 | UISO | WaGa | C33A | CAOV3 | CASKI | Es-2 | HeLa | Hek293T [2] | JEG-3 | OV90 | PA-1 | SKOV3 | Tov-21-G | Tov112D

COc1ccc(O)cc1
inactive: HEK293T [1] | MCC-13 | MCC-26 | MKL-1 | UISO | WaGa | C33A | CAOV3 | CASKI | Es-2 | HeLa | Hek293T [2] | JEG-3 | OV90 | PA-1 | SKOV3 | Tov-21-G | Tov112D

O=C1CC[C@@H](C(=O)O)N1
inactive: HEK293T [1] | MCC-13 | MKL-1 | MKL-2 | UISO | WaGa | C33A | CAOV3 | CASKI | Es-2 | HeLa | Hek293T [2] | JEG-3 | OV90 | PA-1 | SKOV3 | Tov-21-G | Tov112D

O=S1(=O)OC(c2ccc(O)cc2)(c2ccc(O)cc2)c2ccccc21
inactive: MCC-13 | MCC-26 | MKL-1 | MKL-2 | NIH3T3 | UISO | WaGa | C33A | CAOV3 | CASKI | Es-2 | HeLa | Hek293T [2] | JEG-3 | OV90 | PA-1 | SKOV3 | Tov-21-G | Tov112D

O=C(O)CCCc1ccccc1
inactive: HEK293T [1] | MCC-13 | MKL-1 | MKL-2 | UISO | WaGa | C33A | CAOV3 | CASKI | Es-2 | HeLa | Hek293T [2] | JEG-3 | OV90 | PA-1 | SKOV3 | Tov-21-G | Tov112D

COc1cc(C(=O)NCCCCCC(=O)O)cc(OC)c1OC
inactive: HEK293T [1] | MCC-13 | MKL-1 | MKL-2 | UISO | WaGa | C33A | CAOV3 | CASKI | Es-2 | HeLa | Hek293T [2] | JEG-3 | OV90 | Tov-21-G | Tov112D

O=C1c2ccccc2S(=O)(=O)N1CCCCN1CCN(c2ncccn2)CC1
inactive: MCC-13 | MCC-26 | MKL-1 | MKL-2 | NIH3T3 | UISO | WaGa | C33A | CAOV3 | CASKI | Es-2 | HeLa | Hek293T [2] | JEG-3 | OV90 | PA-1 | SKOV3 | Tov-21-G | Tov112D

CCCNC(C)C(=O)Nc1c(C)csc1C(=O)OC (stereo not drawn)
inactive: MCC-13 | MCC-26 | MKL-1 | MKL-2 | NIH3T3 | UISO | WaGa | C33A | CAOV3 | CASKI | Es-2 | HeLa | Hek293T [2] | JEG-3 | OV90 | PA-1 | SKOV3 | Tov-21-G | Tov112D
